Assay results: PubChem BioAssay
The other results are listed elsewhere or left out. The source made the active and inactive calls.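 Rule for the calls, unless noted: active = at 20 µM dose, 40% or more inhibition averaged across four replicates; inactive = the rest.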

Columns and labels:
[1] = inhibition of PEG-3 promoter luciferase signal – cell-based, HeLa, luciferase reporter, single concentration, confirmation (AID 602417); conditions: HeLa PEG-Prom luciferase reporter, luminescence, overnight; at 20 µM; stronger effect = higher value
[2] = biological target: PEG-3 (UniProt Q6IN02); assay: inhibition of PEG-3 promoter-driven reporter – cell-based, HeLa, luciferase, CREF/GAPDH counter-screen panel, dose response (AID 624167); conditions: CREF/GAPDH counter-screens; HeLa PEG-Prom luciferase reporter, overnight, run 1, dose range 1, at 100 µM (top of the series) unless noted
Chain of PEG-3 (Q6IN02 whole entry, looked up): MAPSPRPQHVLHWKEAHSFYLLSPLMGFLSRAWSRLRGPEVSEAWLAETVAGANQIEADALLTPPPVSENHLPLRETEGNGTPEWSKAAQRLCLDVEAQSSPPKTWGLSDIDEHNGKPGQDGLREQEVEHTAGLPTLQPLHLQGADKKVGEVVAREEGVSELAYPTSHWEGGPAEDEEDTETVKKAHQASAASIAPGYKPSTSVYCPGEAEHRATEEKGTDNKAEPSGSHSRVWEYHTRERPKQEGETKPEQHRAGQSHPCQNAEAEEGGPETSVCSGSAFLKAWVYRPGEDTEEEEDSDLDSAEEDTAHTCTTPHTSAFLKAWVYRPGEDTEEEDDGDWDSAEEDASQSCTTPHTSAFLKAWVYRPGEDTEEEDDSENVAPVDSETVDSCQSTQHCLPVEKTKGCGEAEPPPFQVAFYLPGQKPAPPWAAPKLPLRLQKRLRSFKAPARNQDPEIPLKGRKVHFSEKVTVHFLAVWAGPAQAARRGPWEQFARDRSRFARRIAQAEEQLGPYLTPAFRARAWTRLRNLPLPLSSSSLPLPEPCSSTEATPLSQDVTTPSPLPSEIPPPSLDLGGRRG

[3] = biological target: PEG-3 (UniProt Q6IN02); assay: as above; conditions: CREF/GAPDH counter-screens; HeLa PEG-Prom luciferase reporter, overnight, run 2, dose range 1, at 100 µM (top of the series) unless noted
[4] = system: Rat fibroblasts (CREF); assay: as above; conditions: CREF/GAPDH counter-screens; run 1, dose range 1, at 100 µM (top of the series)
[5] = system: Rat fibroblasts (CREF); assay: as above; conditions: CREF/GAPDH counter-screens; run 2, dose range 1, at 100 µM (top of the series)
[6] = HIF-2a driven luciferase blockers, single dose – luminescence, 786-0 RCC cells, confirmation (AID 651580;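 active = mean inhibition across four replicates of at least 40 percent at the single tested concentration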); conditions: HIF-2a luciferase reporter luminescence, overnight, at 18.8 µM, stronger effect = higher value
[7] = HIF-1a luciferase reporter signal reduction – MiaPaCa-2 cells, single concentration, counter-screen for HIF-2a inhibitor project, confirmation (AID 651589;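 active = mean inhibition of the reporter signal across four replicates at the single tested dose of 50% or more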); conditions: MiaPaCa-2 HIF-1a luciferase reporter, desferoxamine, overnight; at 18.8 µM; stronger effect = higher value
[8] = biological target: Tumor necrosis factor receptor superfamily member 10B (Homo sapiens) (UniProt O14763); assay: viability loss of caspase-8 NB7 cells with TRAIL – with/without TRAIL, luminescence panel, confirmation (AID 651596; in the data active = activity above about 50%); conditions: NB7 neuroblastoma + caspase-8, TRAIL sensitization, NB7 Caspase-8, with TRAIL, mean of runs, at 10 µM, stronger effect = higher value
Chain of Tumor necrosis factor receptor superfamily member 10B (Homo sapiens) (O14763 whole entry, looked up): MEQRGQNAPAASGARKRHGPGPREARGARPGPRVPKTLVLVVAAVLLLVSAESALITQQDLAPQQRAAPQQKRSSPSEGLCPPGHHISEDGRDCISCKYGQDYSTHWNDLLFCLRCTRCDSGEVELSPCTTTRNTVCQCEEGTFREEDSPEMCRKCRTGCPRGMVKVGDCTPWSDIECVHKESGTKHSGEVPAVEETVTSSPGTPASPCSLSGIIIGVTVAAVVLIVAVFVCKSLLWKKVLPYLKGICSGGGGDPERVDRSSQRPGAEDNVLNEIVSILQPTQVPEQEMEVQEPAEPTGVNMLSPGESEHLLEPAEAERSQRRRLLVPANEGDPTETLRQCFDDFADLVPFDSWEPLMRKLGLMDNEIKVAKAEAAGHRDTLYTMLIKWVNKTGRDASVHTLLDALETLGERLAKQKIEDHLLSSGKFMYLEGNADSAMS

[9] = as above; conditions: NB7 neuroblastoma + caspase-8, without TRAIL, NB7 Caspase-8, without TRAIL, mean of runs, at 10 µM
[10] = biological target: Tumor necrosis factor receptor superfamily member 10B (Homo sapiens) (UniProt O14763); assay: compound enhancement of TRAIL-induced cell killing – NB7 cells plus caspase-8, luminescence, panel, dose response (AID 652002); conditions: NB7 neuroblastoma +caspase-8, TRAIL sensitization, luminescence viability, NB7+Caspase-8, with TRAIL, run 1; at 12.5 µM (top of the series)
[11] = biological target: Tumor necrosis factor receptor superfamily member 10B (Homo sapiens) (UniProt O14763); assay: as above; conditions: NB7 neuroblastoma +caspase-8, TRAIL sensitization, luminescence viability, NB7+Caspase-8, with TRAIL, run 2; at 12.5 µM (top of the series)
[12] = as above; conditions: NB7 neuroblastoma +caspase-8, no TRAIL, compound-alone cytotoxicity counter-screen, luminescence viability, NB7+Caspase-8, run 1; at 12.5 µM (top of the series) unless noted
[13] = as above; conditions: NB7 neuroblastoma +caspase-8, no TRAIL, compound-alone cytotoxicity counter-screen, luminescence viability, NB7+Caspase-8, run 2; at 12.5 µM (top of the series) unless noted

CN(O)C(=S)c1ccccc1
inhibition [1]: 89.1% (active) | inhibition [2]: 27% | inhibition [3]: 78.7% | inhibition [4]: 0.489% | inhibition [5]: -19.9%

COc1cccc2c1C(=O)c1c(O)c3c(c(O)c1C2=O)CC(O)(C(C)=NNC(=O)c1ccc(Cl)c(Cl)c1)CC3OC1CC(N)C(O)C(C)O1 (stereo not drawn)
inhibition [1]: 96.6% (active) | inhibition [2]: 102% | inhibition [3]: 101% | inhibition [4]: 99.3% | inhibition [5]: 98.6%

O=C(NCCN1CCOCC1)c1ccc(/C=C2\Sc3ccccc3N(Cc3ccc(F)cc3)C2=O)cc1
inhibition [1]: 42.8% (active)

Cc1nc(SCC(=O)Nc2cc(C)on2)c2c(C)c(C)sc2n1
inhibition [1]: 33.6% (inactive)

O=c1[nH]c(=S)[nH]c(O)c1/C=C1\C=Nc2ccccc21
inhibition [1]: 47.7% (active) | inhibition [2]: 73% | inhibition [3]: 100% [run 2, dose range 1, at 50 µM]

O=C(Nc1cccc(-c2cccc(Cl)c2)c1)C1CCN(C2CCC2)CC1
inhibition [1]: 92.8% (active) | inhibition [2]: 98% | inhibition [3]: 98.9%

CN(Cc1ccccc1F)C(=O)C(Cc1ccccc1)NC(=O)c1ccccc1 (stereo not drawn)
inhibition [1]: 48.7% (active) | inhibition [2]: 98.9% | inhibition [3]: 95.1%

Cc1nnc(SCC(=O)N2c3ccccc3C(C)(c3ccc(Cl)cc3)CC2(C)C)s1 (stereo not drawn)
inhibition [1]: 38.4% (inactive)

CN1OC[C@@H]2CN(S(=O)(=O)c3cccc(C(F)(F)F)c3)[C@H](c3ccc(-c4cc5ccccc5o4)cc3)C[C@@H]21
inhibition [1]: 52.7% (active) | inhibition [6]: 46.4% (active) | inhibition [7]: 75.2% (active) | inhibition [2]: 60% | inhibition [3]: 73.1% | inhibition [4]: 17% | inhibition [5]: 24.5%

COc1ccc2sc(-c3ccc(S(C)(=O)=O)cc3)c(C#Cc3cncn3C)c2c1
inhibition [1]: 51.8% (active) | inhibition [2]: -25.4% | inhibition [3]: 60.8% [run 2, dose range 1, at 50 µM] | activity [8]: 66.7% | activity [9]: 34.3% | activity, % sensitization [10]: 13.3% | activity, % sensitization [11]: 10.2% | activity, % sensitization [12]: -20.9% | activity, % sensitization [13]: -2.18%
